This test deals with Genome polyprotein (Poliovirus type 1 (strain Mahoney)) (UniProt P03300). Kind of test: poliovirus RdRp elongation inhibitors, primary screen, biochemical, fluorescence polarization, total intensity (AID 588519). As to z-score: compound at 16.7 µg/mL. Particulars: poliovirus polymerase elongation, stronger effect = lower value; for % elongation: compound at 16.7 µg/mL; for z-score: measured here: FP z-score. For orientation: In fluorescence polarisation assays a small probe gives low polarisation when free and higher when bound to something large.
Chain of Genome polyprotein (Poliovirus type 1 (strain Mahoney)) (P03300 1749-2209 limits assumed): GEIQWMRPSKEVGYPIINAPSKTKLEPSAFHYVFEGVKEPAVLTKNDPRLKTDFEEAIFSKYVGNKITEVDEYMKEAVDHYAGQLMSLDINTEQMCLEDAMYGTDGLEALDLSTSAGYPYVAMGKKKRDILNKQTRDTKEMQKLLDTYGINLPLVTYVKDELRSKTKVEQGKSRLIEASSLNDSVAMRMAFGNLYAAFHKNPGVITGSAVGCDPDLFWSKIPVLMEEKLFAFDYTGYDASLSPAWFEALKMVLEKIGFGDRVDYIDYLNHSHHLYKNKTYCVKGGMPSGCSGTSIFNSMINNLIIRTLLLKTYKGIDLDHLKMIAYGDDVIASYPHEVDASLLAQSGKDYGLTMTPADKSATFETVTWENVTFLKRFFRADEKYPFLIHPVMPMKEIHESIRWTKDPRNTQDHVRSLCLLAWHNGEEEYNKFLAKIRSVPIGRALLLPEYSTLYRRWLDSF

The mark [1] stands for this setting: measured here: total intensity read-out.

“And” between values parts separate entries of the source, which are not always exact repeats. Identical values can stand only once. Out of some 150,000 compounds screened, about 1,000 (0.67%) were called active. Rule as the data show it: active = % elongation below about 90%; inactive = the rest, inconclusive results apart. The full list was thinned out, with actives kept by preference.

Consider `CCCCCC(=O)Nc1cc(-c2nc3cc(C)cc(C)c3o2)ccc1C`, for which the % elongation is 103% (inactive) and the z-score is 0.3. For the same molecule, the % elongation under setting [1] amounted to 102%.

For the molecule `COc1ccccc1C(=O)COC(=O)COc1ccc(C#N)cc1`, the % elongation was 108% (inactive) and the z-score was 0.7. Also, under setting [1], the % elongation turned out to be 108%.

Turning to `O=C1CCC/C1=C1\SCC(=O)N1c1ccccc1`, the % elongation was 101% (inactive) and the z-score is -0.3. In addition, the % elongation under setting [1] came to 99%.

In the case of `CCN(CC(=O)Nc1ccc(S(=O)(=O)N2CCCC2)cc1)CC(=O)Nc1cccc(OC)c1`, the % elongation was 89% (active) and the z-score is -1.2. For the same molecule, the % elongation under setting [1] was found to be 88%.

On to `CCNC(=O)N1c2ccccc2Sc2ccccc21`, for which the % elongation was 101% (inactive) and the z-score is 0.2. Besides, under setting [1], the % elongation was 103%.

On to `Cc1ccc2nc(Nc3ccccc3)cc(C)c2c1`, for which the % elongation is 110% (inactive) and the z-score is 0.8. Further, under setting [1], the % elongation stood at 111%.

With `CCC(=O)Nc1ccc(C(=O)n2nnc3ccccc32)cc1`, the % elongation was 104% (inactive) and the z-score turned out to be 1. The % elongation under setting [1] was 102%.

Turning to `CCCCC(=O)Nc1sc2c(c1C#N)CCCC2`, the % elongation was 92% (inactive) and the z-score was -1.4. The % elongation under setting [1] was determined as 100%.

As to `CCn1c2ccccc2c2cc(CN3CCN(Cc4cccc(Cl)c4)CC3)ccc21`, the % elongation was 103% (inactive) and the z-score was 0.1. Besides, under setting [1], the % elongation worked out at 108%.

On to `N#Cc1c(N)n(Cc2ccc(Cl)cc2)c2nc3ccccc3nc12`, for which the % elongation was 75% (active) and the z-score was -4.3. In addition, under setting [1], the % elongation was 85%.

For `CCc1ccccc1N1CC(c2nc3ccccc3n2CCCCOc2ccccc2)CC1=O` (stereo not drawn), the % elongation was 63% (active) and the z-score was -7.7. Besides, the % elongation under setting [1] amounted to 68%.

With `N#CC1=C2Sc3ccccc3N2CC1=O`, the % elongation is 97% (inactive) and the z-score turned out to be -1. Besides, the % elongation under setting [1] is 165%.

Take `CCN(CC)CCNC(=O)c1cc2c(=O)oc3ccc(C)cc3c2s1`: the % elongation was 89% (active) and the z-score was -1.5. Moreover, the % elongation under setting [1] was found to be 89%.

On to `Cc1ccc(O)c(NC(=O)c2cccs2)c1`, for which the % elongation is 99% (inactive) and the z-score is -0.7. Further, the % elongation under setting [1] worked out at 108%.

On to `COc1ccc(-c2csc(=Nc3ccccc3)n2C)cc1`, for which the % elongation is 105% (inactive) and the z-score worked out at 0.5. In addition, under setting [1], the % elongation was determined as 102%.

`CCN(CC)C(=O)C1Sc2nnc(-c3ccccc3)n2NC1c1ccccc1` (stereo not drawn): the % elongation was 101% (inactive) and the z-score is 0.1. Also, the % elongation under setting [1] worked out at 102%.

For `COC(=O)C1CCN(S(=O)(=O)c2ccc(Cl)cc2)CC1`, the % elongation is 103% (inactive) and the z-score was 0.2. Further, the % elongation under setting [1] was found to be 102%.

In the case of `CC(=O)Nc1c(C)ccc(NC(=O)C2C(C=C(C)C)C2(C)C)c1C` (stereo not drawn), the % elongation was 102% (inactive) and the z-score is -0.1. Moreover, under setting [1], the % elongation was determined as 102%.

`O=C(Oc1ccc(Br)cc1)c1ccco1`: the % elongation is 101% (inactive) and the z-score was found to be -0.3. Also, the % elongation under setting [1] was determined as 105%.

As for `Cc1c(S(=O)(=O)O)oc2c1C(=O)C(=O)c1c-2ccc2c1CCCC2(C)C`, the % elongation is 87% (active) and the z-score is -1.4. Also, under setting [1], the % elongation worked out at 88%.

Turning to `Cc1[nH]c(=O)[nH]c(=O)c1N`, the % elongation was 100% (inactive) and the z-score was -0.5. Besides, under setting [1], the % elongation worked out at 100%.

For `COC(=O)c1c(NC(=O)CCCOc2ccccc2)sc2c1CCC(C)C2` (stereo not drawn), the % elongation was 105% (inactive) and the z-score was 0.2. Also, the % elongation under setting [1] is 112%.

As to `COc1ccc(Cl)cc1N(C)C(=O)c1cc2c(=O)oc3ccc(C)cc3c2s1`, the % elongation is 107% (inactive) and the z-score came out at 0.4. Besides, under setting [1], the % elongation was found to be 113%.

Turning to `CC[N+](C)(CC)CCC[n+]1c(-c2ccccc2)c2cc(N)ccc2c2ccc(N)cc21`, the % elongation is -41% (active) and -58% (active) and 65% (active); the z-score is -17 and -9.9 and -6.6. In addition, the % elongation under setting [1] is -18% and -15% and 39%.

As for `O=c1[nH]c(CN2CCCC2c2ccc3c(c2)OCCO3)nc2cc(Cl)ccc12` (stereo not drawn), the % elongation was 102% (inactive) and the z-score was 0. Under setting [1], the % elongation stood at 104%.

Turning to `COC(=O)C1=CN(CCc2ccccc2)C=C(C(=O)OC)C1C(=O)OC`, the % elongation is 107% (inactive) and the z-score stood at 0.6. In addition, the % elongation under setting [1] was 108%.

For the molecule `COc1cccc(CN2CCc3nc(SCC(=O)Nc4ccccc4)[nH]c(=O)c3C2)c1`, the % elongation is 107% (inactive) and the z-score was -0.1. Besides, under setting [1], the % elongation stood at 111%.

With `CC[N+](CC)=c1scc(-c2ccc(Cl)cc2)s1`, the % elongation was 102% (inactive) and the z-score was -0.2. In addition, under setting [1], the % elongation is 110%.

For `O=C(NCc1ccncc1)C1CCN(C(=O)c2cccc(Cl)c2)CC1`, the % elongation is 99% (inactive) and the z-score stood at -0.2. The % elongation under setting [1] came out at 102%.

For the molecule `CCOc1ccc(S(=O)(=O)NCCSc2ccccc2)cc1`, the % elongation was 100% (inactive) and the z-score is -0.1. Moreover, the % elongation under setting [1] was determined as 103%.

Turning to `Cc1ccc(-n2c(=O)c3cccnc3n2CC(=O)Nc2ccccc2C(F)(F)F)cc1C`, the % elongation was 110% (inactive) and the z-score stood at 0.2. Also, the % elongation under setting [1] was determined as 105%.

For the molecule `COc1ccc(-c2noc(CC(=O)N(C)c3ccccc3)n2)cc1`, the % elongation was 106% (inactive) and the z-score is 0.7. Besides, under setting [1], the % elongation worked out at 100%.

`Clc1ccc(/C=N\N2CCN(c3ccccc3)CC2)cc1`: the % elongation is 108% (inactive) and the z-score was 1.3. The % elongation under setting [1] came to 100%.

For the molecule `O=C(c1ccccc1)N1CCN(c2cccc(Cl)c2)CC1`, the % elongation is 100% (inactive) and the z-score is -0.3. Moreover, the % elongation under setting [1] turned out to be 95%.

In the case of `COc1ccc(O)c(C(=O)c2cnn3c(N)nnc3c2)c1`, the % elongation is 84% (active) and the z-score is -2.3. The % elongation under setting [1] was 84%.

On to `O=C(NN=c1c(=O)c2ccccc2c1=O)c1ccncc1`, for which the % elongation is 58% (active) and the z-score was -12.6. Moreover, the % elongation under setting [1] amounted to 54%.

With `O=C(NCc1ccco1)c1cc(Cl)cc(Cl)c1`, the % elongation is 99% (inactive) and the z-score is -0.7. The % elongation under setting [1] came out at 104%.

`CN(C)C(=O)CCSc1nc2cc(Cl)ccc2o1`: the % elongation is 103% (inactive) and the z-score came out at 0.3. Besides, the % elongation under setting [1] stood at 102%.

With `CC(C)c1ccc(NC(=O)Cn2c3ncccc3c(=O)n2-c2ccccc2)cc1`, the % elongation is 33% (active) and the z-score was -5.2. The % elongation under setting [1] is 49%.

Consider `Cc1ccc(NC(=O)C2C3C=CC4(O3)C2C(=O)N(CCCN2CCOCC2)C4C(=O)NC2CCCC(C)C2C)cc1Cl` (stereo not drawn), for which the % elongation is 101% (inactive) and the z-score worked out at 0.1. Moreover, the % elongation under setting [1] is 103%.

In the case of `C/C(=N\c1ccccn1)C1=C(O)c2ccccc2C1=O`, the % elongation was 98% (inactive) and the z-score is -1. The % elongation under setting [1] was 97%.

In the case of `COC(CNC(=O)c1ccc2c(c1)N(Cc1cc(C)ccc1C)C(=O)c1ccccc1S2=O)OC` (stereo not drawn), the % elongation was 99% (inactive) and the z-score was found to be -1.1. Under setting [1], the % elongation amounted to 103%.

Consider `COc1cccc(NC(=O)CN(C)CC(=O)Nc2ccc3c(c2)CCC3)c1`, for which the % elongation is 100% (inactive) and the z-score turned out to be -0.4. For the same molecule, the % elongation under setting [1] stood at 101%.

On to `O=C(Nc1ccc(Cl)cc1Cl)C1CC(=O)N(C2CCCCC2)C1` (stereo not drawn), for which the % elongation is 105% (inactive) and the z-score is 0.2. Besides, the % elongation under setting [1] turned out to be 102%.

Regarding `Cc1ccc(NC(=O)COc2ccccc2O)cc1C`, the % elongation is 103% (inactive) and the z-score is 0.1. Besides, under setting [1], the % elongation turned out to be 104%.

Consider `CCOc1ccc2nc(NC(=O)c3ccccc3OC)sc2c1`, for which the % elongation was 99% (inactive) and the z-score amounted to -0.1. For the same molecule, under setting [1], the % elongation was determined as 92%.

For the molecule `CSC(=S)Nc1ccc(C)cc1`, the % elongation is 100% (inactive) and the z-score stood at 0.1. Further, the % elongation under setting [1] worked out at 104%.

For the molecule `c1ccc2cc3cnccc3cc2c1`, the % elongation is 100% (inactive) and the z-score was -0.3. Under setting [1], the % elongation worked out at 102%.

In the case of `CCOC(=O)c1sc(NC(=O)/C=C/c2ccc(C(C)C)cc2)c(C(=O)OCC)c1C`, the % elongation is 105% (inactive) and the z-score came out at 0.3. Also, the % elongation under setting [1] turned out to be 109%.

Consider `Cc1cc(NC(=O)c2ccccc2C)no1`, for which the % elongation is 103% (inactive) and the z-score came to 0.4. In addition, under setting [1], the % elongation was 103%.

Regarding `Cc1cc(C)c2nc3nc(C)cc(C)c3c(N)c2c1`, the % elongation was 90% (active) and the z-score is -2.4. The % elongation under setting [1] was 76%.

The values are drawn from PubChem BioAssay AID588519 (ICCB-Longwood Screening Facility, Harvard Medical School, 2011).
